Screening results: PubChem, Sanford-Burnham Center for Chemical Genomics
Compounds with a hit are over-represented: about 28% of the library has one in this group of screens.
CYP2C9 activ: activators of human CYP2C9; AID 1024; P11712; activation factor at 5 µM; actives 1.4% (n = 96,000); recombinant CYP2C9, luciferin-H conversion, luminescence; active compounds read high; factor 1 = untreated enzyme, 0 = blocked;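 active means activation factor of 2 or more for CYP2C9 at a 5 µM dose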;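 further: 0 = sulfaphenazole-blocked wells and 1 = vehicle-only wells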
CD11b adhes enh: CD11b/CD18-fibrinogen binding enhancement. K562 CD11b/CD18 adhesion to fibrinogen, ATPlite luminescence. activation, % at 10 µM. P05107+P11215. actives 0.07% (n = 93,000);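 active means 10 µM primary screen giving 50% or more activity, confirmed by 40% or more on retest at that dose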
Target sequence (P05107 whole entry, looked up, other chains not shown): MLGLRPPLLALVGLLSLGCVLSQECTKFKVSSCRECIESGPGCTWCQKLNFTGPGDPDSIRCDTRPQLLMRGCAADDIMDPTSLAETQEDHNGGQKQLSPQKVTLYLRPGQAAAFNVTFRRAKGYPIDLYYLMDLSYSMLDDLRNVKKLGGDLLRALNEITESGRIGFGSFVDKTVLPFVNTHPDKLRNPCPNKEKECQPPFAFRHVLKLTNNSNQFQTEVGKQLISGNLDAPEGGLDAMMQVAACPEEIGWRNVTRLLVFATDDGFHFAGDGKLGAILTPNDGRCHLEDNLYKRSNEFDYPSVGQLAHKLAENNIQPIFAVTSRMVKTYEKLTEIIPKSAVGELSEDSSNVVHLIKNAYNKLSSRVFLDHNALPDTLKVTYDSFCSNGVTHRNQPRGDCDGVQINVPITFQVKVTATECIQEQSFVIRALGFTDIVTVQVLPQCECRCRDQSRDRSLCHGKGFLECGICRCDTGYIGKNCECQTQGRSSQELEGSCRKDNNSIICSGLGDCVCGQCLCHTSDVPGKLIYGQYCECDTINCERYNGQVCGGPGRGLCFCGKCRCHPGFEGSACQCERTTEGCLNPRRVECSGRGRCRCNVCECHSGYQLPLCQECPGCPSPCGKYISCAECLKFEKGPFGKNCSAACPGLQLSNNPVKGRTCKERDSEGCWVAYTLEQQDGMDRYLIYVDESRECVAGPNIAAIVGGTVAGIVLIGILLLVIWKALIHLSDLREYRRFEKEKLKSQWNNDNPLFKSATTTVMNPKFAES
CD11b adhes inh: CD11b/CD18-fibrinogen binding inhibition. K562 CD11b/CD18 adhesion to fibrinogen, ATPlite luminescence; Mn2+ added to activate the integrin. inhibition, % at 10 µM. actives 0.54% (n = 93,000). AID 1497;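 active means primary inhibition of 50% or more at 10 µM, then 40% or more on retest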
CYP2C19 act: activators of human cytochrome P450 2C19; P33261; recombinant CYP2C19, luciferin-H EGE luminescence; active compounds read high; 0 = fully inhibited enzyme, 1 = untreated enzyme; activation factor at 5 µM; 96,000 tested, under 10 active; AID 1025;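 active means activation factor of at least 2 at 5 µM in the primary screen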;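 further: 0 = wells with 2.5 mM tranylcypromine and 1 = vehicle-only wells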
CYP2C19 inhib: blocks human cytochrome P450 2C19. P33261. CYP2C19 Supersomes, luciferin-H EGE luminescence, 30 min. inhibition, % at 5 µM. actives 21% (n = 96,000);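 active means CYP2C19 inhibition above a set limit at 5 µM in the primary screen, cut at about 50% in these data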;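 further: plate controls were negative control wells for no effect and 2.5 mM tranylcypromine positive control for full effect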
CYP2C9 inhib: human CYP2C9 inhibition; CYP2C9 Supersomes, luciferin-H conversion, luminescence; inhibition, % at 5 µM; actives 20% (n = 96,000); AID 777;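 active means blocking of liver enzyme CYP2C9 beyond about 50% at 5 µM, limit read from the data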
Active calls of the source: *; . = not tested or not shown.

SMILES | CYP2C9 activ | CD11b adhes enh | CD11b adhes inh | CYP2C19 act | CYP2C19 inhib | CYP2C9 inhib
Cc1nn(Cc2ccccc2)c2c1C(c1cccc(Cl)c1)C(C#N)=C(N)O2 (centres undefined) | 0.1 | -5.3 | 6.2 | 0.1 | 85.1* | 90.8*
CCC(=O)OCc1cc2cccc(C)c2[nH]c1=O | 1 | 1.9 | -5.1 | 0.5 | 52.6* | 4.7
Cc1c(NC(=O)CC(=O)Nc2c(C)n(C)n(-c3ccccc3)c2=O)c(=O)n(-c2ccccc2)n1C | 1 | 0.2 | -3.9 | 0.7 | 27.6 | 4.8
Cc1cc(C)nc(-n2nc(C)cc2NC(=O)CNCc2ccccc2)n1 | 0.4 | -1.7 | 0.5 | 0.7 | 32.9 | 60.8*
CCOC(=O)c1c(NC(=O)CSc2nnc(-c3ccncc3)n2Cc2ccco2)sc(C)c1C | 0.1 | -2.6 | 5.1 | 0.2 | 83.5* | 86.6*
COCCNc1oc(-c2ccc(C)cc2)nc1C#N | 0.1 | -0.8 | 6.6 | 0.1 | 85.5* | 86.2*
O=C(COc1ccc(-n2cnnn2)cc1)NCCc1ccc(F)cc1 | 0.9 | 1.0 | -8.7 | 1 | 4.4 | 10.8
COc1ccc(N2C(=O)CCC(C(=O)N3CCOCC3)C2c2ccc(F)cc2)cc1 (centres undefined) | 0.9 | -0.8 | -41.5 | 1 | 0.9 | 8.2
O=C(NCc1ccc2c(c1)OCO2)c1cc(-c2ccccc2)on1 | 1.2 | 21.2 | -17.9 | 1 | 4.1 | -15.7
Cc1cccc(NC(=O)Cn2cnc3ccccc3c2=O)c1C | 0.9 | -10.2 | -8.2 | 0.9 | 8.1 | 10.5
COc1ccc(C2C(C#N)=C(N)Oc3cc(C)[nH]c(=O)c32)c(OC)c1OC (centres undefined) | 0.9 | -4.1 | -1.8 | 1 | 1.8 | 9.5
CC1=C(C(=O)Nc2cc(C)ccn2)C(c2ccc(C)cc2)C2=C(CCCC2=O)N1 (centres undefined) | 0.8 | 4.6 | -2.2 | 0.8 | 18.6 | 24.3
COCCCNC(=O)Cn1nnc(-c2ccccc2NC(=O)c2ccccc2F)n1 | 0.1 | 2.9 | 3.6 | 0.4 | 56.9* | 87.5*
CC(C)c1ccc(C2CC(=O)c3cnc(N4CCc5ccccc5C4)nc3C2)cc1 (centres undefined) | 0.9 | -3.3 | -0.8 | 0.7 | 33.6 | 12.7
Cc1cc(NC(=O)CSc2nc3ccccc3c(=O)n2-c2ccccc2)no1 | 0.7 | 5.9 | -10.0 | 0.9 | 9.0 | 30.0
Cc1ccc(-c2csc(/C(C#N)=C/Nc3ccccc3SC(F)(F)F)n2)cc1 | . | 67.9 | 15.9 | . | . | .
CCOC(=O)c1sc(=S)n(C)c1NC(=O)c1ccccc1C | . | 4.5 | 15.2 | . | . | .
Cc1ccc(-n2nc3c(c2NC(=O)c2c(-c4ccccc4Cl)noc2C)CS(=O)(=O)C3)c(C)c1 | 0.2 | 1.5 | -15.4 | 0.5 | 51.7* | 79.1*
O=S(=O)(c1ccc(F)cc1)N1CCn2c(nc3ccccc32)C1 | 0.9 | -3.2 | -6.7 | 0.6 | 44.0 | 14.7
Cc1onc(-c2ccccc2Cl)c1C(=O)Nc1cccc(-c2cn3cccnc3n2)c1 | 0.2 | 10.3 | -36.3 | 0.4 | 61.5* | 84.8*
Cc1ccc(CCN2C(=O)CCC2(C)C(=O)NCc2cccnc2)cc1 (centres undefined) | 0.8 | -1.2 | -6.1 | 0.9 | 10.9 | 17.9
COC(=O)c1cc(O)c(OCc2ccccc2)c(O)c1 | 0.1 | 1.5 | -5.5 | 0.1 | 95.0* | 91.4*
COc1ccccc1NC(=O)CN1C(=O)NC(C)(C)C1=O | 1.1 | 0.0 | -7.1 | 0.9 | 13.1 | -6.9
Cc1cc(=O)n2[nH]c(-c3ccc(F)cc3)nc2n1 | 0.8 | 3.5 | 5.7 | 0.8 | 16.7 | 15.9
O=C(CSc1nnc(-c2c[nH]c3ccccc23)o1)N1c2ccccc2CCc2ccccc21 | 0.1 | -2.5 | 36.3 | 0.2 | 78.8* | 92.4*
SMILES | CYP2C9 activ | CD11b adhes enh | CD11b adhes inh | CYP2C19 act | CYP2C19 inhib | CYP2C9 inhib
CC(=O)Nc1nc2ccccc2n1Cc1ccccc1 | 1 | . | . | 0.7 | 27.0 | 4.9
CCn1cc(C(=O)Nc2ccc(C(=O)N3CCCC3)cc2)c(=O)c2ccc(C)nc21 | 1 | 1.3 | 17.0 | 0.9 | 6.8 | 2.0
O=C(Cn1ncnn1)OCc1ccccc1Cl | 1.2 | -3.2 | -23.9 | 0.9 | 5.1 | -17.6
CCn1cc(SCC(=O)N2CCOCC2)c2ccccc21 | 1 | 1.8 | 6.0 | 0.4 | 59.1* | 0.0
C=CCSc1nnc(CSc2nc3sc4c(c3c(=O)[nH]2)CCCC4)n1-c1ccccc1 | 0.3 | 1.5 | 10.3 | 0.6 | 37.1 | 67.2*
CCC1(C)NC(=O)N(CC(=O)N2N=C(c3ccccc3)CC2c2ccc(OC)cc2)C1=O (centres undefined) | . | -3.5 | -3.9 | . | . | .
COc1ccc(OC)c(C2C(C(=O)Nc3cccnc3)=C(C)NC3=C2C(=O)CCC3)c1 (centres undefined) | 0 | -3.3 | -30.1 | 0.4 | 55.7* | 98.2*
CCc1nc2sc3ccccc3c(=O)c2c(=O)n1CCOC | 0.9 | 2.8 | -1.1 | 0.8 | 15.7 | 12.1
Cc1cc(-c2c(C)[nH]n(-c3ccc(Cl)cc3)c2=O)n(-c2ccccc2)n1 | 0.1 | -4.2 | -9.7 | 0.9 | 8.1 | 90.8*
COc1ccc(NC(=S)NC(NC(=O)c2cccc3ccccc23)C(Cl)(Cl)Cl)c([N+](=O)[O-])c1 (centres undefined) | 0.2 | 17.4 | -39.0 | 0.8 | 19.3 | 83.3*
O=C(Oc1ccc(OC(=O)c2ccco2)c(S(=O)(=O)c2ccc(Br)cc2)c1)c1ccco1 | 0.3 | . | . | 0.4 | 63.5* | 71.6*
O=C(O)CCSc1nnc(-c2cccnc2)n1-c1ccccc1 | 1 | -5.1 | 3.1 | 1 | -0.8 | -4.0
O=C(CSc1nc2ccc([N+](=O)[O-])cc2[nH]1)c1ccc2ccccc2c1 | 0.5 | . | . | 0.7 | 28.0 | 54.4*
CCOP(=O)(OCC)c1nc(/C=C/c2ccccc2)oc1NCc1ccccc1 | 0.6 | . | . | 0.4 | 55.7* | 35.7
CCC(=O)Nc1ccc(NC(=O)CSc2nnnn2-c2cccnc2)cc1C | 1 | -0.9 | -0.3 | 1 | 1.3 | 4.7
CCC(C(=O)Nc1nnc(-c2ccco2)s1)c1ccccc1 (centres undefined) | 0.4 | -3.2 | 3.1 | 0.8 | 24.9 | 55.3*
CCNC(=S)NNC(=O)c1cc(C2CC2)nc2ccccc12 | 0.5 | . | . | 1.1 | -11.0 | 50.9*
COCc1cc(C)nc(N2CCN(c3ccccc3)CC2)c1C#N | 2.4* | -2.2 | -15.5 | 0.3 | 68.8* | -139.2
COCCn1c(N2CCN(c3ccc(OC)cc3)CC2)nc2c1c(=O)n(C)c(=O)n2C | 0.4 | -3.7 | 6.9 | 1.1 | -5.7 | 59.2*
O=C1CC(c2ccco2)Cc2nc(N3CCc4ccccc4C3)ncc21 (centres undefined) | 0 | -3.1 | 17.4 | 0.1 | 95.0* | 97.8*
Cc1ccc(-c2noc(C3CCCN(C(=O)c4ccccc4)C3)n2)o1 (centres undefined) | 0.8 | 5.5 | -21.3 | 0.9 | 12.7 | 24.2
CCOc1cccc(NC(=O)CSc2nc(C)c3c(c2C#N)CCCC3)c1 | 0.8 | . | . | 0.9 | 14.4 | 16.0
